# Test results: ChEMBL document CHEMBL3433997, “St. Jude Leishmania screening dataset” (2016)
# Molecular target: Solute carrier family 2, facilitated glucose transporter member 1 (Homo sapiens) (UniProt P11166)
# Test: ST_JUDE_LEISH: Cytotoxicity at 2uM final concentration against transgenic Leishmania Mexicana promastigotes LmGLUT1 that are glucose transport deficient and complemented with the human glucose transporter GLUT1. Activity is measured by DNA content using SYBR green in vitro
# Type: functional
# Chain of Solute carrier family 2, facilitated glucose transporter member 1 (Homo sapiens) (P11166 whole entry): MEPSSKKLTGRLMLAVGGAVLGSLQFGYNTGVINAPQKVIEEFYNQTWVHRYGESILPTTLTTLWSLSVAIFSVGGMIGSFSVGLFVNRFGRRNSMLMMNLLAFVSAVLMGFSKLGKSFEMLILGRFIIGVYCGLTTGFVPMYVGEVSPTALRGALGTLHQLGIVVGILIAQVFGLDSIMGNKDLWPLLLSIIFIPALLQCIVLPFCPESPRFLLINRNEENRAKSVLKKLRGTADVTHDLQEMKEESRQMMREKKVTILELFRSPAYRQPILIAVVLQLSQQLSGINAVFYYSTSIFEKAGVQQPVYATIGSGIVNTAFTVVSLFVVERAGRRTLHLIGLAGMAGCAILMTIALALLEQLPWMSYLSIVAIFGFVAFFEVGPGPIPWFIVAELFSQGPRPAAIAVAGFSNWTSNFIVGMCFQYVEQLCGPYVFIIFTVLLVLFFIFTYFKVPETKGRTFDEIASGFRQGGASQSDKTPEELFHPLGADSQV
row,SMILES,inhibition
1,Cc1nc(C)c(CC(=O)Nc2ccc(-c3ccc(-c4nc5cc(C(F)(F)F)ccc5[nH]4)s3)cc2)s1,2.35%
2,CC(C)(C)c1ccc(OC(=O)c2ccc(NC(=O)N[C@@H](Cc3ccc(O)cc3)C(=O)NC3CCN(Cc4ccc(O)cc4)C3)cc2)cc1 (stereo not given in full),9.86%
3,O=C(/C=C/c1ccc(Cl)c(Cl)c1)NCCCCCN1CCC(NC(=O)NCCc2ccccc2)CC1,1.48%
4,Cc1c(CCC#N)c(NCc2ccccc2)n2c(nc3ccccc32)c1C#N,1.13%
5,CN(C)CCN(Cc1ccccc1-c1ccc(CNCCc2ccccc2)cc1)C(=O)c1ccccc1,3.46%
6,CSc1nc2nc(C)c(Cc3cccc(F)c3)c(C)n2n1,-1.07%
7,Fc1ccc2[nH]c(-c3ccc(-c4ccc(CN5CCC(CCN6CCCCC6)CC5)cc4)s3)nc2c1,5.18%
8,Cc1ccc(Nc2nc(N/N=C/c3cccc(O)c3)nc(Nc3ccc([N+](=O)[O-])cc3)n2)cc1C,3.08%
9,O=c1cc(NCCCNCc2cc(Br)ccc2F)[nH]c2ccccc12,-1.01%
10,O=C(NC(Cc1ccccc1)C(=O)O)c1cc(=O)c2ccccc2o1 (stereo not given),0.32%
11,CC(C)(CNCc1ccc(F)c(F)c1)c1nc(-c2ccc(Cl)c(O)c2)c(-c2ccncc2)[nH]1,2.43%
12,O=C(NCc1ccc(Cl)c(Cl)c1)c1ccc(-c2nc3cc(F)c(F)cc3[nH]2)cc1,0.21%
13,CC(=O)Nc1ccc(C(=O)NC2CCN(c3ccnc4cc(Cl)ccc34)C2)cc1 (stereo not given),0.36%
14,c1ccc(CN2CCC(NCc3ccccc3-c3cccc(CNCc4ccc5c(c4)OCO5)c3)CC2)cc1,-2.53%
15,O=C(Nc1cccc(-c2cccc(-c3nc4cc(C(F)(F)F)ccc4[nH]3)c2)c1)c1cccnc1Cl,0.15%
16,N#Cc1ccc2c(c1)CCN(CCC1CCC(NC(=O)c3cc4ccccc4[nH]3)CC1)CC2 (stereo not given),8.94%
17,Clc1cc(Cl)c2c(c1)C(NCCCNc1nc3ccccc3[nH]1)CCO2 (stereo not given),18.5%
18,COc1cc(OC)cc(C(=O)Nc2ccc(Nc3nc(C)cc(N(C)C)n3)cc2)c1,6.01%
19,CC(=O)OCCN1C(=O)c2ccc3c4c(ccc(c24)C1=O)C(=O)N(CCOC(C)=O)C3=O,3.05%
20,COCCNCc1ccc(-c2ccccc2CNC2CCN(Cc3ccccc3)CC2)cc1,1.97%

row,SMILES,inhibition
1,O=C(O[C@@H]1CN[C@H](C#Cc2cc3c(Nc4ccc5c(cnn5Cc5ccccc5)c4)ncnc3s2)C1)N1CCCC1,-0.49%
2,O=C(/C=C/c1ccccc1Cl)Nc1ccc(Br)c(OCCN2CCN(CCN3CCOCC3)CC2)c1,1.48%
3,COc1ccc(CN2CCN(C(=O)c3cccs3)CC2)c(O)c1,10.5%
4,CC(C)CC(NC(=O)c1ccc(F)cc1)C(=O)N[C@H](/C=N/N1CCNC1=O)CC(C)C (stereo not given in full),3.16%
5,CN(C)CCC1CCN(CCS(=O)(=O)c2cccc(Nc3ccc(-c4ccsc4)cn3)c2)CC1,-0.36%
6,CCCN(CC1CC1)c1ncc(-c2cccc(CNCc3ccccc3O)c2)cn1,-1.8%
7,Fc1cccc(C=NNc2ccnc3cc(Cl)ccc23)c1,3.49%
8,CCCc1cc(Cc2cnc(N)nc2N)cc(CCC)c1O,2.06%
9,Cc1cccc2nc(-c3ccc(-c4cccc(NC(=O)c5cccc(C(N)=O)c5)c4)cc3)[nH]c12,3.55%
10,CC(C)NCc1cccc(-c2ccc(-c3nc4cc(C(F)(F)F)ccc4[nH]3)cc2)c1,7.38%
11,CC(=O)c1ccc(-c2ccc(C(=O)NCCCCN3CCC(c4ccc5c(c4OCC(N)=O)CCCC5)CC3)cc2)s1,1.36%
12,COc1ccc(CNC(=O)NC2CCN(c3ccnc(Nc4cc(OC)c(OC)c(OC)c4)n3)C2)cc1 (stereo not given),1.55%
13,CCNc1cc(C)nc(Nc2ccc(NC(=O)c3ccccc3Cl)cc2)n1,6.51%
14,OCCNc1nc(Nc2ccc(Cl)cc2)nc2ccccc12,6.17%
15,COc1ccc2nccc([C@@H](O)CN3CCC(NCc4ccc(OC)c(NC(C)=O)c4)CC3)c2c1,0.33%
16,COc1ccc(CNC2Cc3ccccc3C2)cc1-c1ccc(S(=O)(=O)NCCN2CCCC2)c(F)c1,28.3%
17,CC1CCc2c(C(=O)Nc3c(F)cc(F)cc3Br)csc2C1 (stereo not given),-0.18%
18,Cc1nc(C)c(-c2ccc(Oc3cc(Cl)cc(Cl)c3)cc2)c(O)c1Cl,2.68%
19,Cc1ccc(O)cc1Nc1ccnc2ccc(C(C)(C)C)cc12,-2.04%
20,COc1ccc2[nH]c(C)cc(=NN=Cc3ccccc3)c2c1,-2.87%
